A word on the inhibition: it is the drop in the measured response relative to a control, in per cent.

Among all 47,000 compounds or so, about 1,400 (3%) were called active. The entries come from a sample that favours actives as a whole. Unmarked numbers belong to inactive results. Cut-off read from the data, not from the text of the source: active = inhibition above about 30%; inactive = the rest.

The source of these data is PubChem BioAssay AID1645857 (Buhrlage Lab, Dana-Farber Cancer Institute and Novartis …, 2021).

Sequence of Ubiquitin carboxyl-terminal hydrolase 28 (Homo sapiens) (Q96RU2 whole entry, looked up): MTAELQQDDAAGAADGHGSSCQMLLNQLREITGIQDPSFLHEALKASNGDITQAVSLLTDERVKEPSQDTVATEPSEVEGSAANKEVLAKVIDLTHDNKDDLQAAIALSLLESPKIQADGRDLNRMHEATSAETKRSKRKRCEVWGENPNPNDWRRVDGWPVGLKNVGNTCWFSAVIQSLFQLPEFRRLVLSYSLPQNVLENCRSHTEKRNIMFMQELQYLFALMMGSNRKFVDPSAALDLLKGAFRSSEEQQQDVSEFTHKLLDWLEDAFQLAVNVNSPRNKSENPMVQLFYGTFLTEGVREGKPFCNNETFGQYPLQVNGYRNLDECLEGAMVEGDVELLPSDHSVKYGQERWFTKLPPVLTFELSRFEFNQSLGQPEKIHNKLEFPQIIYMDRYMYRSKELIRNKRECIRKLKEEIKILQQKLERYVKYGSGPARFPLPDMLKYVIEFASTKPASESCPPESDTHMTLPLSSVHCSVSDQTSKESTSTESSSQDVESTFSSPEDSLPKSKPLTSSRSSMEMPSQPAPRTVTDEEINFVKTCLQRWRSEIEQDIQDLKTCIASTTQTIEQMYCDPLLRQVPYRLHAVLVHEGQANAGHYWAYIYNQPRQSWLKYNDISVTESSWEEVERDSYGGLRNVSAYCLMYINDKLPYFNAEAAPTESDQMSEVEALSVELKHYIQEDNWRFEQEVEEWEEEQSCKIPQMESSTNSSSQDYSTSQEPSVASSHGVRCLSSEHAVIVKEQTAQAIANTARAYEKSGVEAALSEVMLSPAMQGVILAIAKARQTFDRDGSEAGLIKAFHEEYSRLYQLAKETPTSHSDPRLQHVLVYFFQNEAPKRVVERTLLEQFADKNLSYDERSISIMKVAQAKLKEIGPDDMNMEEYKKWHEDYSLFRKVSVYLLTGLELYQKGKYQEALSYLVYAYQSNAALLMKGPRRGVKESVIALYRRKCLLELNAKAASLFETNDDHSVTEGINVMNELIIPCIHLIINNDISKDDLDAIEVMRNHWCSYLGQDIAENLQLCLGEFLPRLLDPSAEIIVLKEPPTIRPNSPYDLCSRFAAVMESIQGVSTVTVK

The experiment concerns the target Ubiquitin carboxyl-terminal hydrolase 28 (Homo sapiens) (UniProt Q96RU2). The experiment can be described thus: blocks human USP28 ubiquitin-rhodamine cleavage (AID 1645857). As to conditions: purified USP28, Ub-rhodamine cleavage fluorescence, 30 min; at 25 µM; hits give high values.
Consider `Cc1noc(-c2cccn(Cc3cc(F)ccc3F)c2=O)n1`, for which the inhibition is 29%.

Regarding `CC(C)CN1C[C@@]23CN(C(=O)NCCc4ccc(F)cc4)C[C@@H](C[C@@H]2S1(=O)=O)O3`, the inhibition was 32.3% (active).

Take `Cn1c(SCc2ccc(Cl)cc2)nnc1-c1ccc2c(c1)OCCO2`: the inhibition is 41% (active).

In the case of `O=C(COC(=O)C1CCN(S(=O)(=O)c2c(Cl)cccc2Cl)CC1)Nc1ccc2c(c1)CCC2`, the inhibition is 15.4%.

As to `CC(C)C(=O)N1c2ncnn2C(c2ccc(Cl)cc2)CC1c1ccccc1` (stereo not given), the inhibition was -5.15%.

Regarding `CC(C)CN1[C@H]2CCN(C(=O)c3cnccn3)CC[C@@H]2Oc2ccccc2S1(=O)=O`, the inhibition was -3.97%.

In the case of `O=C(Cn1c(=O)n(Cc2ccc3c(c2)OCO3)c(=O)c2ccccc21)NCc1ccco1`, the inhibition was 26.3%.

For `CCCc1cc(=O)[nH]c(N2CCN(c3ccc(Cl)cc3)CC2)n1`, the inhibition is 0.253%.

For `CC(C)(C)c1ccc(C(=O)Nc2cccc(-c3nc4ncccc4o3)c2)cc1`, the inhibition is 2.33%.

Turning to `O=C(CCc1nnc2n(Cc3ccc(Cl)cc3)c(=O)c3ccccc3n12)NCCN1CCOCC1`, the inhibition is -1.7%.

In the case of `O=C(Cn1cnc2c(sc3ccccc32)c1=O)Nc1ccc2c(c1)OCCO2`, the inhibition is 38.1% (active).

`COCCN1C(=O)CCc2cc(NS(=O)(=O)c3cc(C)cc(C)c3)ccc21`: the inhibition was -19.5%.

For `CCOc1ccc(Nc2nc(O)c(CC(=O)Nc3cccc(C)c3)s2)cc1`, the inhibition was 27.4%.

`CCc1nnc(C2CCN(C(=O)c3ccc(F)cc3F)CC2)s1`: the inhibition is -5.47%.

Take `Clc1ccc(C2NC3=NCN(Cc4ccco4)CN3c3nc4ccccc4n32)cc1` (stereo not given): the inhibition was 32.7% (active).

`Cc1ccc(C(=O)Nc2cccc3c2CCCC3)cc1C`: the inhibition was 1.01%.

Take `COc1ccc(CCNC(=O)CCCn2c(=O)c3ccccc3n(CC(=O)OCc3ccccc3)c2=O)cc1OC`: the inhibition was 26.2%.

Regarding `COc1cccc(NC(=O)C(C#N)C(=O)C2CC2c2cccc(C)c2)c1` (stereo not given), the inhibition is 26.5%.

For the compound `Brc1ccc2[nH]c3c(NCCCN4CCOCC4)ncnc3c2c1`, the inhibition is -18.8%.

For `O=C1C(O)=C(c2ccc(O)c(O)c2)C(=O)C(O)=C1c1ccccc1`, the inhibition was 66.9% (active).

Consider `Cc1cc(-c2ncc(C)[nH]2)nc(C2CCCCN2C(=O)c2ccccc2)n1` (stereo not given), for which the inhibition was 5.54%.

As for `CCCCNC(=O)Cc1csc(COc2ccc(C)cc2)n1`, the inhibition was 2.41%.

`O=C(c1ccccn1)N1CCn2nc(-c3ccc4ccccc4c3)cc2C1`: the inhibition is 1.7%.

`N#CC1=C(N)Oc2nc[nH]c(=O)c2C1c1cccc(F)c1` (stereo not given): the inhibition was -2.3%.

As for `CC(C)(C)c1ccc(/C=C/C(=O)NCCCn2ccnc2)cc1`, the inhibition was -4.88%.

As for `O=C(c1ccccc1F)N1CCCC1c1nccnc1-c1ncc[nH]1` (stereo not given), the inhibition is 8.72%.

As for `c1coc(CNc2nc(Nc3cccc4ccccc34)nc3ccccc23)c1`, the inhibition is 43.7% (active).

As to `Cc1cccc(NC(=O)Nc2ccc3c(c2)N(S(=O)(=O)c2ccccc2)CC3)c1C`, the inhibition is -0.657%.

Turning to `O=C(Cn1cccc(-c2nc(-c3ccccc3)no2)c1=O)Nc1ccccc1F`, the inhibition was 6.71%.

For `COc1ccc(C(C)=O)cc1CSc1nnc(-c2ccccc2OC)n1CCc1ccccc1`, the inhibition is 5.07%.

`COc1ccc(-c2[nH]c3ccccc3c2SCCNC(=O)c2ccc(S(=O)(=O)N3CCOCC3)cc2)cc1`: the inhibition was 32.8% (active).

Take `CC(C)NC(=O)CN1C(=O)CC(C)Sc2ccc(S(=O)(=O)N3CCCCC3)cc21` (stereo not given): the inhibition was 13.7%.

Turning to `COc1cc(N2CC[C@@H]3[C@@H](CO[C@H]3CNC(=O)C3CC3)C2)ncn1`, the inhibition was 5.25%.

For `Cc1cc(C(F)(F)F)n2nc(C3CCN(C(=O)c4cc5ccccc5s4)C3)cc2n1` (stereo not given), the inhibition was 17.6%.

`CCN1C(=O)CCc2cc(NC(=O)Cc3ccc(OC)c(Cl)c3)ccc21`: the inhibition is 2.71%.

For `CCOc1ccc(NC(=S)Nc2ccc(Cc3ccncc3)cc2)cc1`, the inhibition is 36.8% (active).

For `COc1ccccc1CNC(=O)c1c(O)c2cccnc2n(-c2ccccc2)c1=O`, the inhibition is -16.9%.

Turning to `COc1cccc(C2C(C(=O)Nc3ccccc3C)=C(C)Nc3ncnn32)c1OCc1ccccc1` (stereo not given), the inhibition was 2.46%.

For `COc1ccc(CNC(=O)c2cccc3cccnc23)cc1`, the inhibition was 4.72%.

Turning to `O=C(c1ccc2cc[nH]c2c1)N1CCCC2(COCCN(CC3CC3)C2)C1` (stereo not given), the inhibition was -13.8%.
